Reference: ChEMBL document CHEMBL3988442, “University of Dundee, Small-Polar-MMV Screening Library” (2021)
In all, about 69,000 compounds went through this assay and about 950 (1.4%) showed an effect of 50% or more. For the sample, strong results were picked, then their nearest neighbours and some compounds at random.

Test system: Mycobacterium tuberculosis
Experiment: Cornell M. t heat shock assay; further: in the data most compounds retested in dose-response had high values
Type: functional, organism-based
Set-up: dose or concentration left out as unconfirmed

Row | Compound | Percent Effect
1 | O=C(c1ccc(-c2cccc3c2CCNC3)o1)N1CCCCC1 | 37.05%
2 | CCS(=O)(=O)NCC(=O)N1CC2(CCCC2)c2c(F)cccc21 | 17.06%
3 | Cc1[nH]c2ccccc2c1CCNc1ncnc2c1CCNCC2 | 1.152%
4 | CN1C[C@H](O)C[C@H]1c1nc(-c2ccc(OC(F)(F)F)cc2)no1 | -7.267%
5 | CN(Cc1ccnc2ccccc12)C1CCS(=O)(=O)C1.O=C(O)CC(O)(CC(=O)O)C(=O)O (stereo not given) | 6.818%
6 | O=C(CC1CC1)N1CCc2ncc(CN3CCOCC3)n2CC1.O=C(O)C(F)(F)F | 2.118%
7 | Cl.Cl.O=C(NCc1cncc2c1CCN(C1CCOCC1)C2)c1ccno1 | 18.25%
8 | Cc1cccc(NC(=O)CN2C(=O)CC(C)(C)c3ccccc32)n1 | -2.777%
9 | COc1cccc(CC(=O)N2CC[C@@H](OC)[C@@H]2Cc2cccnc2)c1.O=C(O)C(F)(F)F | 11.27%
10 | CSCCC1c2nc[nH]c2CCN1Cc1ccccc1C#N (stereo not given) | 12.31%
11 | CNC(=O)[C@H]1C[C@@H]2CN(Cc3cccc(C)c3)C[C@H]1O2.O=C(O)C(F)(F)F | 19.67%
12 | Cc1cc(C)cc(CNC(c2ccccc2)c2nccn2C)c1 (stereo not given) | 112.3%
13 | O=C(NCc1ccco1)c1cc(N2CC[C@@H](O)C2)ccn1 | 1.104%
14 | COc1ccc(CCC2CCCCN2)cc1.Cl (stereo not given) | -16.14%
15 | CC(=O)N1CCc2c(nc(N(C)C)nc2NCCc2cccs2)C1 | 53.71%
16 | CCN(CC)Cc1cn2c(n1)CN(C(=O)c1cnccn1)CC2.O=C(O)C(F)(F)F | -4.073%
17 | C[C@@H]1CN(C2CCN(Cc3nn(C)c4cccc(Cl)c34)CC2)C[C@H](C)O1 | -2.477%
18 | c1cncc(O[C@H]2COCCN(Cc3c[nH]c4ccccc34)C2)c1 | 58.82%
19 | COc1ccccc1C(C)N(C)Cc1nc2c(cnn2C)c(=O)[nH]1 (stereo not given) | 82.45%
20 | O=C(O)C(F)(F)F.O=C(O)C(F)(F)F.O=C1[C@H]2CN(Cc3cccs3)C[C@H]2CN1CCN1CCCC1 | -16.55%
21 | O=C(c1c[nH]c2ccccc2c1=O)N1CCSCC1 | 105.4%
22 | O=C(O)C(F)(F)F.c1cnc(N2CCCC3(CCN(CC4CCOC4)CC3)C2)nc1 (stereo not given) | -17.62%
23 | c1cn(Cc2ccc(N3CCCN(C4CCCC4)CC3)nc2)cn1 | 1.871%

Row | Compound | Percent Effect
24 | CNC(=O)c1cccc(CNC(C)c2cc(Cl)ccc2OC)c1 (stereo not given) | -13.72%
25 | c1ccc(OCCNc2ncnc3sc4c(c23)CCNC4)cc1 | 56.72%
26 | CCc1c(C)sc2ncnc(N3CC[C@@H](N4CCC(O)CC4)[C@H](O)C3)c12 | 10.29%
27 | FC(F)(F)c1ccccc1CN1CCOC[C@H](Oc2cccnc2)C1 | -28.03%
28 | Cn1cc(C(=O)N2CC[C@@H]3[C@@H]2CCN3Cc2cccnc2)cn1.O=C(O)C(F)(F)F.O=C(O)C(F)(F)F | -1.797%
29 | CCCn1ncc(-c2ccnc(NC3CCCc4ccccc43)n2)c1C (stereo not given) | 27.79%
30 | O=C(CC1CC1)N1C[C@@H]2CCN(c3cccnc3)C[C@@H]2C1.O=C(O)C(F)(F)F | -11.14%
31 | CC1CCN(C(=O)[C@H]2CC[C@@H]3[C@@H](CCN3Cc3nccs3)O2)CC1.O=C(O)C(F)(F)F | -10.06%
32 | Cc1nc(CNC2CCCN(c3cccnn3)C2)no1 (stereo not given) | -18.97%
33 | Cc1ncc2c(n1)CCCC2NC(=O)c1ccc(Cn2cccn2)cc1 (stereo not given) | 72.35%
34 | COc1nc2cc(C)ccc2cc1CN(C)Cc1cc(C)[nH]n1.O=C(O)CC(O)(CC(=O)O)C(=O)O | -1.641%
35 | CCC(NC(=O)Nc1ccc(OC)c(C)c1)c1noc(C)n1 (stereo not given) | 14%
36 | COc1ccc(OC)c(CN(Cc2ccco2)Cc2[nH]cnc2C)c1.O=C(O)CC(O)(CC(=O)O)C(=O)O | -22.22%
37 | Cc1nc(CN(C)C2CCN(Cc3ccc4ccccc4n3)C2)no1 (stereo not given) | 86.18%
38 | Cc1nc(C(C)(C)NC(=O)Nc2ccc(C#N)cc2)no1 | -15.18%
39 | CCCNC(=O)c1cn(C(C)(C)C)c2ncccc12 | 52.59%
40 | CCOCCCn1c(NC(=O)c2cnc(C)cn2)nc2ccccc21 | 28.96%
41 | CSc1ccc(CNC(c2ccc(F)cc2)c2nccn2C)cc1 (stereo not given) | 112.9%
42 | CN(Cc1cccnc1)C1CC2(CCN(Cc3cccnc3)CC2)C1.O=C(O)C(F)(F)F.O=C(O)C(F)(F)F.O=C(O)C(F)(F)F | -1.954%
43 | CN1C[C@H]2C[C@H](C(=O)Nc3cccnc3)[C@@H](C1)O2 | -0.0821%
44 | CN1Cc2cc(F)ccc2N(CC(C)(C)O)CCC1=O | 56.09%
45 | Cc1cccnc1N1CC2(CCN(Cc3cnn(C)c3)C2)C1.O=C(O)C(F)(F)F.O=C(O)C(F)(F)F | -17.77%
46 | COc1cccc(CN2CCCC2c2ccc[nH]2)c1 (stereo not given) | -7.682%

Row | Compound | Percent Effect
47 | COCCN(CC1CC1)c1nc(CCN)nc2sc(C)c(C)c12 | 9.263%
48 | Cc1noc([C@@H]2CC[C@@H]3[C@@H](CCN3S(=O)(=O)c3ccccc3)O2)n1 | -26.97%
49 | CS(=O)(=O)N1C[C@@H]2CC[C@H](C1)N(C(=O)CCc1n[nH]c3c1CCCC3)C2 | 3.499%
50 | Cl.NC(=O)CCc1cccc(C2CCNCC2)n1 | 3.085%
51 | Cc1cccc(-c2ccc(C(=O)N3CCSCC3)c(=O)[nH]2)c1 | 96.07%
52 | CC(=O)N1CCC2(CC1)CN(C(=O)[C@@H]1CSCN1)c1ccc(Cl)cc12.O=C(O)C(F)(F)F | 52.14%
53 | CC(C)Nc1nc(N2CCCC2)nc2c1CN(C)CC2 | 4.665%
54 | CCN1CCC2(CCN(Cc3ccc(OC)cc3)CC2)C1=O.O=C(O)C(F)(F)F | -24.62%
55 | Cc1nc(C)n(CC2CCCN2Cc2nc(N)c3ccccc3n2)n1 (stereo not given) | 90.98%
56 | O=C(O)C(F)(F)F.O=C(O)C(F)(F)F.O=C(c1cscn1)N1CCC2(CN(Cc3ccncc3)C2)C1 | -52.86%
57 | CNC(=O)C1(C)CN(Cc2cn(C)c3ccc(F)cc23)CCO1 (stereo not given) | 39.76%
58 | Cc1cc(-n2cncn2)n2ncnc2n1 | 61.29%
59 | Cc1nc(C2CCNC2)nc2c1CCC(=O)N2CC(C)C.Cl (stereo not given) | -0.8245%
60 | CC1(C)CC(N(Cc2cccnc2)Cc2cccc(F)c2)CC(C)(C)N1.O=C(O)CC(O)(CC(=O)O)C(=O)O | -20.05%
61 | Cl.c1cc(CNCc2cccc3c2OCCCO3)cc(Cn2cncn2)c1 | -3.738%
62 | CCn1ncc2c1CN(C(=O)Cc1cccs1)CC2COC.O=C(O)C(F)(F)F (stereo not given) | 1.467%
63 | COCCn1cc2c(n1)C(CNCc1nccs1)OCC2.O=C(O)C(F)(F)F.O=C(O)C(F)(F)F (stereo not given) | -27.8%
64 | Cc1cccc(C(=O)N2CCC[C@]3(C[C@@H](OCC4CC4)CO3)C2)n1.O=C(O)C(F)(F)F | 5.615%
65 | O=C(N1CCCC1)N1Cc2nccn2CC(CN2CCCC2)C1.O=C(O)C(F)(F)F (stereo not given) | -12.61%
66 | O=C(CS(=O)(=O)c1ccccn1)NC1CCCc2ccccc21 (stereo not given) | 34.88%
67 | COc1cc(COCC2CCN(Cc3ccccn3)CC2)cc(OC)c1.O=C(O)C(=O)O | -10.83%
68 | COc1cccc(C(O)CNC(=O)CC2CCCCC2)c1 (stereo not given) | 9.16%
69 | CN(C)C(=O)COC1COC2(CCN(CC3CCOCC3)CC2)C1.O=C(O)C(F)(F)F (stereo not given) | -2.67%

Row | Compound | Percent Effect
70 | c1ccc(-c2cc(CN3CCCC(Cn4cncn4)C3)on2)cc1 (stereo not given) | -1.952%
71 | Cc1ccc(CN(Cc2ncc[nH]2)C2CC(C)(C)NC(C)(C)C2)o1.O=C(O)CC(O)(CC(=O)O)C(=O)O | 28.54%
72 | CN(C)c1ccc(CN(CCCn2ccnc2)Cc2c[nH]cn2)cc1.O=C(O)CC(O)(CC(=O)O)C(=O)O | 16.53%
73 | CCc1[nH]c2c(CNc3nccc(N)n3)cc(F)cc2c1C | 15.63%
74 | CCc1ccc(CN(C/C=C/c2ccccc2)CCOC)nc1 | 98.48%
75 | Cc1cccn2cc(CN3CCCC(c4ccn[nH]4)C3)nc12 (stereo not given) | 23.59%
76 | CC(=O)N1CCO[C@@H]2CN(S(=O)(=O)c3cccnc3)C[C@@H]2C1.O=C(O)C(F)(F)F | 22.17%
77 | Cc1cccc(COc2ccc(C(C)N)cc2)c1.Cl (stereo not given) | 2.748%
78 | Cc1cnn(CC(C)NCc2nc(-c3ccccn3)no2)c1 (stereo not given) | -11.38%
79 | Cc1nc(NCc2noc(C3CCCO3)n2)c2sccc2n1 (stereo not given) | -5.869%
80 | CC(c1cccc(-c2nccn2CCc2ccccn2)c1)N(C)C (stereo not given) | -27.93%
81 | c1ccc2nc(N3CCOC(Cn4cncn4)C3)cnc2c1 (stereo not given) | -13.9%
82 | O=C(CCC1CCCO1)NS(=O)(=O)c1ccc(Cl)cc1 (stereo not given) | 2.708%
83 | CNC(=O)CN1CC[C@H]2CN(C(=O)c3ccccc3F)C[C@H]2C1.O=C(O)C(F)(F)F | -22.98%
84 | COCCN1CCC2(CC1)CC(NCc1ccc(C)s1)c1ccccc12.O=C(O)C(F)(F)F.O=C(O)C(F)(F)F (stereo not given) | 1.76%
85 | Cc1nc(C)n(CC2CCCN(CC(=O)Nc3nnc(C)s3)C2)n1 (stereo not given) | -28.96%
86 | CN(C(=O)NCc1nccn1Cc1ccccc1)C1CC1 | -34.67%
87 | COCCN1CCC2(CC1)CC(NC(=O)COC)c1ccccc1O2.O=C(O)C(F)(F)F (stereo not given) | -4.974%
88 | Br.O=C(CN(C1=NCCCCC1)c1ccc(Cl)cc1)c1ccccc1 | 102%
89 | Cn1ncc2c(=O)[nH]c(CN3CCCC3c3cccs3)nc21 (stereo not given) | 80.29%
90 | CCC1CN(C(=O)c2csc3nc(-c4ccc(Cl)cc4)cn23)CCN1 (stereo not given) | 59.48%
